Reference: PubChem BioAssay AID2102 (Southern Research Specialized Biocontainment Screening …, 2009)
Screen size: about 1,100 compounds; about 210 (19%) were called active. How the calls were made is not given here. Only a sample is shown. Results with a measured potency or affinity are listed apart.

assay: host cell cytotoxicity, dose response, cytotoxicity control for SV40 T antigen inhibitor project, selected hits (AID 2102); details: Host cell viability cytotoxicity counter-screen; series mostly up to 50 µM; viability: at the top concentration;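 further: cells exposed to compounds for 72 hours; 100% = mean of untreated cell control wells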

Row | SMILES | viability
1 | COc1cc(SC)ccc1C(=O)N1CCN(Cc2ccccc2)CC1 | 88.4% (inactive)
2 | COc1cc(SC)ccc1C(=O)N1CCN(c2ccc(O)cc2)CC1 | 97.8% (inactive)
3 | Cc1ccc(C)c(S(=O)(=O)Nc2ccc(O)cc2)c1 | 87.3% (inactive)
4 | O=c1oc2cc(O)ccc2c2ccccc12 | 95.3% (inactive)
5 | Oc1ccc2c(c1)oc1cc(O)ccc12 | 101% (inactive)
6 | OC1CCN(C(=S)Nc2ccc(Nc3ccccc3)cc2)CC1 | 91.4% (inactive)
7 | OCCNc1nc(Nc2ccc(O)cc2)nc2ccccc12 | 86.5% (inactive)
8 | CN1CCN(c2nc(Nc3ccc(O)cc3)nc3ccccc23)CC1 | 89.4% (inactive)
9 | Cc1ccc2oc(=O)c(/C=C(\O)C(C)(C)C)nc2c1 | 87% (inactive)
10 | COc1ccc(NC2CCCN(C(=O)c3ccc(OC)o3)C2)cc1 (configuration not stated) | 99.9% (inactive)
11 | COc1ccc(N2CCN(C(=O)NC3CC(=O)N(c4ccc(OC)cc4)C3)CC2)cc1 (configuration not stated) | 86% (inactive)
12 | CNC(=S)N1CCN(c2ccc(OC)cc2)CC1 | 100% (inactive)
13 | COc1cc2c(cc1NC(=S)Nc1ccccc1C)oc1ccccc12 | 96.6% (inactive)
14 | COc1ccc(CNC(=S)N/N=C/c2ccc(O)c(OC)c2)cc1 | 96.2% (inactive)
15 | COc1cc(/C=N/NC(=O)CC#N)cc(Br)c1O | 142% (inactive)
16 | COc1ccc(N2C(=O)CC(Sc3n[nH]c(-c4cccc(C)c4)n3)C2=O)cc1 (configuration not stated) | 98.2% (inactive)
17 | CC1=C(C#N)c2nc(N)c(C#N)c(C)c2/C1=C\c1ccc(-c2ccccc2C(=O)O)o1 | 112% (inactive)
18 | COc1cc(/C=C2\N=C3CCCCCN3C2=O)ccc1O | 96.3% (inactive)
19 | O=c1/c(=C\c2cc([N+](=O)[O-])cc([N+](=O)[O-])c2O)sc2nc3ccccc3n12 | 92.6% (inactive)

Row | SMILES | viability
20 | O=C1C=C(Nc2ccc(O)cc2)CC(c2ccco2)C1 (configuration not stated) | 100% (inactive)
21 | O=C(O)/C=C/c1ccc(O)cc1 | 104% (inactive)
22 | COc1cc(-c2nc(=S)[nH][nH]2)cc(OC)c1OC | 111% (inactive)
23 | C=CCn1c(CNc2ccccc2)nnc1SCC(=O)N/N=C/c1ccc(O)cc1O | 80.3% (inactive)
24 | O=C(N/N=C/c1ccc(O)cc1)c1csc2ccccc12 | 112% (inactive)
25 | CCCn1c(=O)c2ccccc2n2c(=S)[nH]nc12 | 85.2% (inactive)
26 | CNC(=S)Nc1ccc(Nc2ccccc2)cc1 | 87.8% (inactive)
27 | NC(=O)Nc1ccc(Nc2ccccc2)cc1 | 95.5% (inactive)
28 | O=[N+]([O-])c1cccc(S(=O)(=O)N/N=C/c2ccc(O)cc2)c1 | 101% (inactive)
29 | O=C(CN1C(=O)/C(=C/c2ccco2)SC1=S)Nc1ccc(C(=O)O)c(O)c1 | 117% (inactive)
30 | COc1cc2c(cc1OC)C[N+](C)(C)CC2 | 106% (inactive)
31 | COc1cc(/C=N/Nc2nncn2/N=C/c2ccc(O)c(OC)c2)ccc1O | 81.7% (inactive)
32 | N#CC1=C(N)NC(=S)C(C(N)=O)C1c1ccccc1F (configuration not stated) | 101% (inactive)
33 | CCOc1cc(N2CCOCC2)c(OCC)cc1NC(C)C(=O)N1CCC(C)CC1 (configuration not stated) | 85% (inactive)
34 | CCNC(=S)Nc1cc(OCC)c(N2CCOCC2)cc1OCC | 111% (inactive)
35 | COc1ccc(NC2CCCN(C(=O)CSc3ccccc3)C2)cc1 (configuration not stated) | 92.6% (inactive)
36 | CCOC(=O)C1=C(O)/C(=C\c2ccc(O)c(OCC)c2)N=C1C | 118% (inactive)
37 | O=c1oc2ccccc2c2oc3cc(O)c(O)cc3c12 | 106% (inactive)
38 | O=C1NC(=O)C(c2ccccc2[N+](=O)[O-])=C1Nc1ccc(O)c(Cl)c1 | 89.1% (inactive)

Row | SMILES | viability
39 | COc1cc(/C=N/NC(=O)C2=NNC(=O)C2C)ccc1O (configuration not stated) | 99.6% (inactive)
40 | O=C(c1nnsc1S(=O)c1ccc(Cl)cc1)N1CCOCC1 (configuration not stated) | 86.6% (inactive)
41 | CN(C)c1ccc(NC(=O)CN2CCN(CC(=O)Nc3ccc(F)cc3)CC2)cc1 | 99.9% (inactive)
42 | CCOc1cc(/C=C2\NC(=S)N(c3c(C)n(C)n(-c4ccccc4)c3=O)C2=O)ccc1O | 106% (inactive)
43 | O=S(=O)(NC1=NCCCCC1)c1ccc2sc(NS(=O)(=O)c3ccc4ccccc4c3)nc2c1 | 88.3% (inactive)
44 | COc1cc(/C=C2\S/C(=N/S(=O)(=O)c3ccc(C)cc3)NC2=O)c([N+](=O)[O-])cc1OC | 107% (inactive)
45 | O=S(=O)(Nc1ccc(O)cc1)c1cccc2cccnc12 | 87.8% (inactive)
46 | O=C(c1ccco1)N1CCN(C(=S)Nc2ccc(F)c(Cl)c2)CC1 | 83.2% (inactive)
47 | CN(C)c1ccc(NC(=O)c2ccc(N3CCOCC3)nc2)cc1 | 95.9% (inactive)
48 | COc1cc(C(c2c(C)[nH][nH]c2=O)c2c(C)[nH][nH]c2=O)ccc1OC(=O)c1cccc([N+](=O)[O-])c1 | 122% (inactive)
49 | CCOC(=O)C1(C)C=C(Nc2ccc(O)cc2)C(=O)N1c1ccc(O)cc1 (configuration not stated) | 96.8% (inactive)
50 | Cn1c(=O)oc2cc(S(=O)(=O)Nc3ccc(O)cc3)ccc21 | 84.3% (inactive)
51 | CN(C)c1ccc(NC(=O)CSc2nnc(-c3ccco3)c(-c3ccco3)n2)cc1 | 90.5% (inactive)
52 | N/C(=N\N=C\c1ccc(O)c(O)c1)c1nonc1N | 95.9% (inactive)
53 | COc1cc(/C(C)=N/NC(=O)Cc2c(C)[nH][nH]c2=O)ccc1O | 96.4% (inactive)
54 | CN=c1scc(C)n1/N=C/c1ccc(O)cc1 | 102% (inactive)
55 | CC1=C(C(=O)c2ccccc2)C(c2ccc(O)cc2)NC(=S)N1 (configuration not stated) | 109% (inactive)
56 | Nc1nc2ccc(O)cc2s1 | 104% (inactive)
57 | Cc1cc2c(n1-c1ccc(C(=O)O)cc1)CCCCC2 | 92.3% (inactive)
